Results on seven compounds are retold here after ChEMBL document CHEMBL1961873, “Compounds: GSK PKIS; Assays: Nanosyn kinase panel” (2012).

In experiment [1] the target is Serine/threonine-protein kinase MRCK alpha (Homo sapiens) (UniProt Q5VT25). The settings on record: at 0.1 µM.
For experiment [2] the target is unchanged. As to conditions: at 1 µM.
Experiment [3] deals with Serine/threonine-protein kinase MRCK beta (Homo sapiens) (UniProt Q9Y5S2). The settings on record: at 0.1 µM.
For experiment [4] the target is unchanged. As to conditions: at 1 µM.
For experiment [5], the target named is Ribosomal protein S6 kinase alpha-5 (Homo sapiens) (UniProt O75582). The settings on record: at 0.1 µM.
Experiment [6] has the same target. As to conditions: at 1 µM.
Experiment [7] concerns the target Ribosomal protein S6 kinase alpha-4 (Homo sapiens) (UniProt O75676). As to conditions: at 0.1 µM.
Experiment [8] shares this target. As to conditions: at 1 µM.
The target in experiment [9] is Ribosomal protein S6 kinase beta-1 (Homo sapiens) (UniProt P23443). The settings on record: at 0.1 µM.
The target is the same in experiment [10]. The settings on record: at 1 µM.
For experiment [11], the target named is T1, 3-phosphoinositide-dependent protein kinase 1 (Homo sapiens) (UniProt O15530).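 Further: values are mean inhibition of PDK1.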
T1 sequence (whole entry): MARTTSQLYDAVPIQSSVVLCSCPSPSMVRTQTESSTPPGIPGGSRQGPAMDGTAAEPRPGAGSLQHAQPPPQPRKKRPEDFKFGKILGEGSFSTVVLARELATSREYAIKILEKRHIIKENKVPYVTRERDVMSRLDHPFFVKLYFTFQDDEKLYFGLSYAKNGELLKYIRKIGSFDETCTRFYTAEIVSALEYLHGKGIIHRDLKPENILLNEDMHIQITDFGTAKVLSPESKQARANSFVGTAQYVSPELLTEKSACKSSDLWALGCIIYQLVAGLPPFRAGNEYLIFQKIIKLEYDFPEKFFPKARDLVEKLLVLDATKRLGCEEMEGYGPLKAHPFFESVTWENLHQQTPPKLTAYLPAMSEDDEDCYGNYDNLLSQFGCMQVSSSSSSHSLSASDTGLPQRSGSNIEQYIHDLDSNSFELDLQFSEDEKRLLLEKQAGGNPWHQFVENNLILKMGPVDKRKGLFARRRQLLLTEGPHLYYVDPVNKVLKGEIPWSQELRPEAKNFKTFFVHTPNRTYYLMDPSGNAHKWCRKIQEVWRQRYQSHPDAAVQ
As to conditions: at 0.1 µM.

For experiment [12], the target named is cAMP-dependent protein kinase catalytic subunit alpha (Homo sapiens) (UniProt P17612). The settings on record: at 0.1 µM.
For experiment [13] the target is unchanged. As to conditions: at 1 µM.
Experiment [14] deals with Protein kinase C alpha type (Homo sapiens) (UniProt P17252). As to conditions: at 0.1 µM.
The target is the same in experiment [15]. The settings on record: at 1 µM.
Experiment [16] addresses Protein kinase C beta type (Homo sapiens) (UniProt P05771). As to conditions: at 0.1 µM.
The target is the same in experiment [17]. As to conditions: at 1 µM.
The target of experiment [18] is Protein kinase C eta type (Homo sapiens) (UniProt P24723). The settings on record: at 0.1 µM.
The target is the same in experiment [19]. As to conditions: at 1 µM.
Experiment [20] concerns the target Protein kinase C gamma type (Homo sapiens) (UniProt P05129). As to conditions: at 0.1 µM.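 Further: values are mean percent inhibition of PKC gamma.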

Ribosomal protein S6 kinase alpha-5 (Homo sapiens), sequence (O75582 whole entry, looked up): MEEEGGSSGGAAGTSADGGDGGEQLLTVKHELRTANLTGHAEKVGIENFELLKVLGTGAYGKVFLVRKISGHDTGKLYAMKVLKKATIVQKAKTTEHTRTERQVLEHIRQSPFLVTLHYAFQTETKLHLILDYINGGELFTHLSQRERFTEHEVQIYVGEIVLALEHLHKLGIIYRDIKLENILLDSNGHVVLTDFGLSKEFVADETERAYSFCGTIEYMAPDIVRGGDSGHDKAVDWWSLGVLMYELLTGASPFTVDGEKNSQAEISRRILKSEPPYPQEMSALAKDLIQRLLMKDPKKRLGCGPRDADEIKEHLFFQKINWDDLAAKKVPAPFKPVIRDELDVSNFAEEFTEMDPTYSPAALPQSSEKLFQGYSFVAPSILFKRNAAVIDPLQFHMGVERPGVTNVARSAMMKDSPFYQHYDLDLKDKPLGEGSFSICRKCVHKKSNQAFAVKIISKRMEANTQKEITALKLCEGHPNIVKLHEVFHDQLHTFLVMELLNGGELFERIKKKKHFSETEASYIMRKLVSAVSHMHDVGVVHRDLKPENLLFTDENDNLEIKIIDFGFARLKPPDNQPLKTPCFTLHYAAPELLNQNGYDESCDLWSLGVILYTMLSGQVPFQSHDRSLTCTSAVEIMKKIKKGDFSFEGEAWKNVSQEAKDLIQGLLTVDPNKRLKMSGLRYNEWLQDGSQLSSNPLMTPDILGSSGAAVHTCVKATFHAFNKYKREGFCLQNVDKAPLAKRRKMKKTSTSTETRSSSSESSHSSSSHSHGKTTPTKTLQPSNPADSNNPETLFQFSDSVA
Ribosomal protein S6 kinase beta-1 (Homo sapiens), sequence (P23443 whole entry, looked up): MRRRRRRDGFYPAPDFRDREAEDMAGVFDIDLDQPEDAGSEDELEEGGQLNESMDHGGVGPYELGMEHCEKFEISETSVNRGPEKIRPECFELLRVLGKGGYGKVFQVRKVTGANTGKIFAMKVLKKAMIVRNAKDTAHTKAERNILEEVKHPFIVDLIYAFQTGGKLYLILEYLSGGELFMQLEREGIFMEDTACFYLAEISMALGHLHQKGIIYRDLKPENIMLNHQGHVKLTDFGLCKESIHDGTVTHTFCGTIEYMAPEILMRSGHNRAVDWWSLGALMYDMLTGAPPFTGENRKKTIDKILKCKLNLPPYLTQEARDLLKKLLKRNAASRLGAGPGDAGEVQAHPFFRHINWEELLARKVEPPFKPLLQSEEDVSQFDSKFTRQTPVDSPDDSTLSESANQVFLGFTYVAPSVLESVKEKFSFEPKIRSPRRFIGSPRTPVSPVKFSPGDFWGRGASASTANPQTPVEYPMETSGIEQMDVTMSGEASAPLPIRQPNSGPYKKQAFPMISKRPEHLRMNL
Protein kinase C eta type (Homo sapiens), sequence (P24723 whole entry): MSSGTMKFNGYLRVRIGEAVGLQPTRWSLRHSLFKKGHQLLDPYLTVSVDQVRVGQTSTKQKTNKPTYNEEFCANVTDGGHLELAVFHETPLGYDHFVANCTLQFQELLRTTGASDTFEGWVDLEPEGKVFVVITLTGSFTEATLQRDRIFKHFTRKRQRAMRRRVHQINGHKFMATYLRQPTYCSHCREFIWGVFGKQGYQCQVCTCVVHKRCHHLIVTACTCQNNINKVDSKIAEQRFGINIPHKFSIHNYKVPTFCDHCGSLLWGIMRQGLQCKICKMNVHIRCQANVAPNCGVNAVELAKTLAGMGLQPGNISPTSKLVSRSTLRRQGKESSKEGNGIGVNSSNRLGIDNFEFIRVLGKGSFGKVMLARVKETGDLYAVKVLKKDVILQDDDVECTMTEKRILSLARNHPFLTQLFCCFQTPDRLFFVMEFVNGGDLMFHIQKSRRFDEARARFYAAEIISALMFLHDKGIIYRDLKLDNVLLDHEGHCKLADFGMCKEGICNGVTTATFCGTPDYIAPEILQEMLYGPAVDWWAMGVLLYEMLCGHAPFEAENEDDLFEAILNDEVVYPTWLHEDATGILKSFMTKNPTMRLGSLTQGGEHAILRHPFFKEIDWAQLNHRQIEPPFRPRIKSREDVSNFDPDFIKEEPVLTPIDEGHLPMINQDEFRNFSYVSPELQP
Serine/threonine-protein kinase MRCK alpha (Homo sapiens), sequence (Q5VT25 whole entry): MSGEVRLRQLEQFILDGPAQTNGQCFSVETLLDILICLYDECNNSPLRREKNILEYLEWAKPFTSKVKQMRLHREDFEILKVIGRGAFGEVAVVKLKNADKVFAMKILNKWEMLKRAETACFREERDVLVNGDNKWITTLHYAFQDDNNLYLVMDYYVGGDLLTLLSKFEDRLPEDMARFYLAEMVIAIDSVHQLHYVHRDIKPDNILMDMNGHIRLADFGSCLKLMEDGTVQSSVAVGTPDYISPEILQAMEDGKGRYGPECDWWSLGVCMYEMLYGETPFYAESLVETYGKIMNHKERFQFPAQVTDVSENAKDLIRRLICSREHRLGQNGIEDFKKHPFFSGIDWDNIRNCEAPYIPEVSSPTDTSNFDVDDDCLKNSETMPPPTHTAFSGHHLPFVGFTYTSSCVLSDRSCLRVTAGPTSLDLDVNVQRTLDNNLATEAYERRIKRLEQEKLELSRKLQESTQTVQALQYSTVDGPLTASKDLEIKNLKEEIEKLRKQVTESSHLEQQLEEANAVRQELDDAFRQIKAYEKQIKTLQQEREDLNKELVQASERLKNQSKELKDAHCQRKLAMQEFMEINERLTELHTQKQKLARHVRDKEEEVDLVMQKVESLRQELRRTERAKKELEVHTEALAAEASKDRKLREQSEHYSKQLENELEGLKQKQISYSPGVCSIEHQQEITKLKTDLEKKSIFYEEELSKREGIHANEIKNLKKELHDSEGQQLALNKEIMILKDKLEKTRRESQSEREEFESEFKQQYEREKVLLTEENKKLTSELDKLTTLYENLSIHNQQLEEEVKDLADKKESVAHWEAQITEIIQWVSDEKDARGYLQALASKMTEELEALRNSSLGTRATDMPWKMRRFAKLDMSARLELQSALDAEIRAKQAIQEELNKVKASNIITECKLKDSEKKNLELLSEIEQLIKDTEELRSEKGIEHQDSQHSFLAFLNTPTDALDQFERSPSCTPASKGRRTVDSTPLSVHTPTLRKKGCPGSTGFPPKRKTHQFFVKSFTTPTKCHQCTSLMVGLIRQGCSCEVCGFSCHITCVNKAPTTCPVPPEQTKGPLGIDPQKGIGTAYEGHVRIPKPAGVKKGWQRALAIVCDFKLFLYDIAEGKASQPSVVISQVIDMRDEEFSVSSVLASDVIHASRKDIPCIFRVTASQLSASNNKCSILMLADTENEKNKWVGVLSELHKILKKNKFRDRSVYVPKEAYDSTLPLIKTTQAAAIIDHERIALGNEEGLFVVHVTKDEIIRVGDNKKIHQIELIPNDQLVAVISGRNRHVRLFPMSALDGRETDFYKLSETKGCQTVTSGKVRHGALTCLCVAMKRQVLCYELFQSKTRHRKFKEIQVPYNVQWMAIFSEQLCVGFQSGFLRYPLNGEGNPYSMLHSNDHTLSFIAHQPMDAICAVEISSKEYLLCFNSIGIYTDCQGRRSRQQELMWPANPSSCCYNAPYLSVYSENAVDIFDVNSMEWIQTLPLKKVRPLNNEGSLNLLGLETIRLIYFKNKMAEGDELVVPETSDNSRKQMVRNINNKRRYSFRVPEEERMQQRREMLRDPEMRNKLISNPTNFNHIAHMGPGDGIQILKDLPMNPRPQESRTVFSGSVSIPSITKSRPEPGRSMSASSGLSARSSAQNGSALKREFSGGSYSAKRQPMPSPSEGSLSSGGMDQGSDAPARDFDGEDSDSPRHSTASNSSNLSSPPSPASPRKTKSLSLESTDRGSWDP
Protein kinase C beta type (Homo sapiens), sequence (P05771 2-671 limits assumed): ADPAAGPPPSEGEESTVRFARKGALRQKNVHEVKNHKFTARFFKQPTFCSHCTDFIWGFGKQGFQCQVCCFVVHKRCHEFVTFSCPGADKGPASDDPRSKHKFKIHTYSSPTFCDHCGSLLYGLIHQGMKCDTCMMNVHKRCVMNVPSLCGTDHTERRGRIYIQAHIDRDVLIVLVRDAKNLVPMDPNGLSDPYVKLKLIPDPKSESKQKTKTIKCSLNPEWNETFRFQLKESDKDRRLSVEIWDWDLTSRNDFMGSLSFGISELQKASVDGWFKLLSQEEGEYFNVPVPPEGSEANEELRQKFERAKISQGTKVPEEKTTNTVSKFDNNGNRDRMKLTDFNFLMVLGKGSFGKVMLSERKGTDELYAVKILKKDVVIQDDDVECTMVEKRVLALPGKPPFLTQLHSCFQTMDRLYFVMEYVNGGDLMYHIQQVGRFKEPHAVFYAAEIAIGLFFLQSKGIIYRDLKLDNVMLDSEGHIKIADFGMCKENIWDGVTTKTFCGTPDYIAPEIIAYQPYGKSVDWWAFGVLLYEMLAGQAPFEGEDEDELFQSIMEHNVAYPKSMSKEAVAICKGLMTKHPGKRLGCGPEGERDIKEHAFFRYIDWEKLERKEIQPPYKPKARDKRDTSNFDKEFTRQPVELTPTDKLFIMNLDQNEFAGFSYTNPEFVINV

In general, inhibition refers to the change of the read-out against control, counted positive when it falls. As for `N#Cc1cccc(Nc2nccc(-c3cnn4ncccc34)n2)c1`, the inhibition in experiment [1] is 0%; in experiment [2] it was 2.93%; in experiment [3] it was -1.54%; in experiment [4] it was 1.01%; in experiment [5] it was 3.66%; in experiment [6] it was 8.54%. The inhibition in [7] turned out to be 2.1%; in experiment [8], 8.46%; in experiment [9], 0.58%; in [10], 3.59%; in [11], 2.83%; in [12] it was 2.6%. Further, the inhibition amounted to 12.8% in experiment [13]; 26.2% in experiment [14]; 72.8% in [15]; 2.69% in experiment [16]; 20% in [17]; 7.07% in experiment [18]. Moreover, the inhibition came out at 31.9% in experiment [19] and 6.2% in experiment [20].
Take `COc1cccc(-n2ncc3c(N/N=C/c4ccc(C)cc4)ncnc32)c1`: the inhibition was 4.17% in [1]; 5.98% in [2]; 1.06% in experiment [3]; 1.73% in experiment [4]; -3.87% in [5]; -2.7% in experiment [6]. In addition, the inhibition in [7] worked out at 3.45%; in experiment [8] it was 5.55%; in experiment [9], 2.62%; in experiment [10] it was 3.95%; in [11], 0.64%; in experiment [12], 3.22%. Further, the inhibition in experiment [13] was found to be 2.93%; in [14], 0.52%; in experiment [15] it was 1.66%; in [16], 0.67%; in experiment [17] it was 1.01%; in experiment [18], 5.56%. The inhibition in [19] is 4.73%; in [20], 2.06%.
For `Cc1ccc(O)cc1Nc1ccnc2ccc(S(C)(=O)=O)cc12`, the inhibition in [1] was -0.59%; in experiment [2] it was 3.17%; in experiment [3], -0.33%; in experiment [4] it was 1.42%; in experiment [5], 11.4%; in experiment [6] it was 9.44%. The inhibition in experiment [7] was found to be 2.55%; in [8] it was 3.94%; in experiment [9] it was 3.76%; in experiment [10] it was 2.87%; in experiment [11] it was 1.13%; in [12], 3.25%. The inhibition is 11.9% in [13]; 1.78% in [14]; 11.2% in [15]; 1.93% in experiment [16]; 4.87% in [17]; 2.56% in experiment [18]. The values for the inhibition in [19] and in [20] were 6.46% and 0.83%, respectively.
Regarding `FC(F)(F)c1ccc(-c2nn3ncccc3c2-c2ccnc(Nc3ccc4c(c3)OCCO4)n2)cc1`, the inhibition was 7.63% in experiment [1]; 5.17% in experiment [2]; 6.18% in [3]; 4.64% in experiment [4]; 3.36% in experiment [5]; 4.3% in experiment [6]. The inhibition in experiment [7] was found to be 5.05%; in experiment [8] it was 6.41%; in experiment [9], 1.5%; in [10], 2.06%; in [11] it was 1.11%; in experiment [12], 6.1%. Moreover, the inhibition in experiment [13] came out at 6.96%; in [14] it was 0.99%; in experiment [15] it was 1.28%; in experiment [16], 8.14%; in experiment [17], 11.9%; in experiment [18], 1.27%. Moreover, the inhibition in experiment [19] stood at 6.69%; in [20] it was 5.17%.
Consider `Cc1nc(-c2ccccc2)n2nc(NCCCN3CCOCC3)ncc12`, for which the inhibition in experiment [1] was 6.14%; in experiment [2], 2.64%; in experiment [3], 0.51%; in experiment [4], 0.04%; in experiment [5] it was 0.53%; in experiment [6] it was 1.08%. The inhibition in [7] was 2.47%; in [8], 3.6%; in experiment [9], 1.34%; in experiment [10], 2.24%; in experiment [11], 2.52%; in [12], 2.1%. For the same compound, the inhibition is 2.12% in experiment [13]; -0.23% in experiment [14]; 0.9% in [15]; -0.19% in experiment [16]; 0.04% in [17]; 0.77% in experiment [18]. The inhibition in experiment [19] came to 4.23%; in experiment [20] it was 2.71%.
With `NS(=O)(=O)c1ccc(Nc2cc(-c3cccc(O)c3)n[nH]2)cc1`, the inhibition in experiment [1] was determined as 0.59%; in [2] it was 0.11%; in experiment [3], 0.64%; in experiment [4] it was 1.33%; in experiment [5], 5.25%; in experiment [6] it was 5.94%. Also, the inhibition came out at 2.94% in experiment [7]; 9.16% in experiment [8]; 0.39% in experiment [9]; 2.83% in [10]; 1.78% in experiment [11]; 3% in experiment [12]. The inhibition in experiment [13] was 2.6%; in [14], 1.01%; in experiment [15] it was 1.85%; in experiment [16], -3.34%; in [17], 1.78%; in experiment [18], 3.19%. The inhibition in experiment [19] came out at 2.17%; in [20], 2.3%.
For the compound `ON=C1CCc2cc(-c3nc(C4CCNCC4)[nH]c3-c3ccncc3)ccc21`, the inhibition in experiment [1] was 1.01%; in experiment [2], 1.89%; in experiment [3], -0.75%; in experiment [4], 1.17%; in [5] it was -0.09%; in [6] it was -0.44%. For the same compound, the inhibition is -0.82% in experiment [7]; 1.3% in experiment [8]; 0.43% in [9]; -1.14% in [10]; -0.07% in experiment [11]; 1.54% in experiment [12]. The inhibition in [13] is 18.8%; in experiment [14] it was 1.13%; in [15], 2.47%; in [16], -0.12%; in experiment [17], 11.1%; in experiment [18], -0.55%. The inhibition in experiment [19] is 2.63%; in experiment [20], -1.91%.
